Tgondii IFNg: T. gondii growth inhibition with IFN-gamma, primary screen, cell-based | 69,000 compounds, 3.8% hits | activity change, negative = inhibition, % (no concentration beside the values) | Toxoplasma gondii growth in IFN-gamma-treated host cells; active compounds read low; in the data active = activity change below about -70%, passing the limit was not always enough;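 note: host cells are HeLa cells infected with Toxoplasma gondii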
Active calls of the source: *; i = inactive; ! = a repeat was not active. The entries come from a sample that favours hits as a whole.

SMILES | Tgondii IFNg
COc1ccc(-c2nc3c(s2)CN(S(=O)(=O)c2ccc(NC(C)=O)cc2)CC3)cc1 | -26
CN(C)c1ccc(CNC(=O)Cn2ncc3c(N4CCCCC4)ncnc32)cc1 | 31
CN(C)CCN1CCC2(CC1)CC(NCc1cccs1)c1ccccc12 (centres undefined) | -35
Clc1ccc(-c2cn[nH]c2C2CCCNC2)cc1 (centres undefined) | 1
COC(=O)c1c(NCc2ccccc2)c2cccc(Cl)c2[nH]c1=O | -55
COc1cc2ncnc(Nc3ccc(F)c(Cl)c3)c2cc1OCCCN1CCOCC1 | 6
Clc1ccc(N2N=C(/C=C/c3cccs3)CC2c2cccs2)cc1 (centres undefined) | -28
Cc1nc2c(c(NCCc3ccncc3)n1)CNC2 | 1
CC(=O)N1CCC(C(=O)NCc2ccccc2)(N(Cc2ccccc2C)C(=O)c2ccc(C)cc2)CC1 | 36
O=C(CC1CCCC1)N1CCC2(CC1)Nc1ccc(Cl)cc1-n1cccc12 | 59
Cc1noc(C)c1NC(=O)Nc1ccc2c(c1)C(=O)N([C@H](C)CO)C[C@@H](C)[C@H](CN(C)S(=O)(=O)c1cccs1)OCCCC[C@H](C)O2 | 442
Cc1ccccc1N(CC(=O)NCCc1ccccc1)C(=O)c1ccc(N2CCCC2)nc1 | -16
CC(C)CN1CCn2cc(C(=O)N3CCN(c4ccc(F)cc4)CC3)nc2C1 | 5
Cc1ccc(C(=O)N(C)[C@@H](C)C(=O)O)cc1NC(=O)C1CCCC1 | 4
C[C@H](CO)N1C[C@H](C)[C@H](CN(C)CC2CC2)OCCCC[C@H](C)Oc2ccc(NC(=O)c3ccccc3)cc2C1=O | -83*
Cn1cccc1C(=O)NC[C@@H]1OC[C@@H]2CCN(C(N)=O)C[C@H]21 | 79
C[C@H](O[C@H]1OCCN(Cc2n[nH]c(=O)[nH]2)[C@H]1c1ccc(F)cc1)c1cc(C(F)(F)F)cc(C(F)(F)F)c1 | -72*
CC(=O)OC1C(=O)C2(C)C(O)CC3OCC3(OC(C)=O)C2C(OC(=O)c2ccccc2)C2(O)CC(OC(=O)C(O)C(NC(=O)c3ccccc3)c3ccccc3)C(C)=C1C2(C)C (centres undefined) | -88*
Cc1cccc(CN2C(=O)CO[C@H]3CN(C(=O)NC4CC4)C[C@@H]32)c1 | -5
Cc1oc(-c2ccc(NC(=O)c3ccccc3C(F)(F)F)cc2)nc1Cn1cccn1 | -46
CCCc1nc(NCc2cc(-c3ccccc3)n[nH]2)c2cnn(C)c2n1 | -83*
CCC(CC)C(=O)NCCn1ncc(-c2cnccn2)c1-c1cccs1 | 94
COc1ccc(OC)c(C2CCCN2C(=O)CCn2cnnn2)c1 (centres undefined) | -18
CN1C(=O)CC(C(=O)N(CCO)Cc2cccs2)c2ccccc21 (centres undefined) | 1
CSc1cccc(NC(=O)CN2C(=O)CCc3cc(S(=O)(=O)N4CCCC4)ccc32)c1 | 2
SMILES | Tgondii IFNg
Cc1nc(C)n(CC(C)C(=O)N2CCc3[nH]nc(-c4ccccc4F)c3C2)n1 (centres undefined) | 0
c1ccc(CNc2ncc(CN3CCC4(CCOCC4)CC3)cn2)cc1 | 83
CC(C)CN1C[C@]23CN(C(=O)c4cn(C)c5ccccc45)C[C@@H](C[C@H]2S1(=O)=O)O3 | -5
COc1ccc(NS(=O)(=O)c2ccc(NC(=O)c3cc4ccccc4o3)cc2)cc1 | -71*
CCOc1ccc(-c2nc(CN(C)S(=O)(=O)c3ccc(C)c(C)c3)c(C)o2)cc1 | -102*
O=C1c2ccccc2-c2n[nH]c3cccc1c23 | -91*!
CCCS(=O)c1ccc2nc(NC(=O)OC)[nH]c2c1 (centres undefined) | 18
Cc1ccc(N2CCCC2=O)cc1S(=O)(=O)NC(=O)C1Cc2ccccc2CN1 (centres undefined) | 28
OCCN1CCN(CCCN2c3ccccc3Sc3ccc(Cl)cc32)CC1 | -100*!
Cc1oc(-c2ccc(NC(=O)c3ccc(Br)cc3)cc2)nc1Cn1cccn1 | -53
COCCN1C(=O)N(Cc2ccccc2)C2(CCN(Cc3ccco3)CC2)C1=O | -5
O=C(c1c2c(-c3ccccc3)ncnc2n2ccccc12)N1CCCC1 | -10
CC(=O)OCC(=O)[C@H]1CCC2C3CCC4=CC(=O)CC[C@]4(C)C3CC[C@@]21C (some centres undefined) | -30
OCCOc1cccc(-c2nc[nH]c2-c2ccccc2)c1 | 22
O=C(c1ccoc1)N1CCc2ncnc(C3CCOC3)c2CC1 (centres undefined) | 77
OCc1noc2c1CN(Cc1ccccn1)CC2 | 35
COc1c(O)cc2oc3cc(O)c(CC=C(C)C)c(O)c3c(=O)c2c1CC=C(C)C | -71*
O=C(c1cccc(F)c1)N1CCc2c([nH]c3ccccc23)C1c1ccc(F)cc1 (centres undefined) | 141
Cc1cncc(C(=O)N2CCO[C@H]3[C@@H](Oc4cccnc4)CC[C@H]32)c1 | 5
CC1CCCCC1NC(=O)CN1CCN(C)CC1 (centres undefined) | -3
COc1ccc(C)cc1C(=O)NCC1CCN(Cc2cccnc2)C1 (centres undefined) | -44
COc1ccc(CC(=O)N2CCC(Cc3ccccc3-c3ccccc3)(C(N)=O)CC2)cc1 | 31
CC1CCN(c2ncnc3c2cnn3CC(=O)Nc2cccc(Cl)c2)CC1 | -87*
COc1ccc(-c2nc3c(s2)CN(S(=O)(=O)c2ccc(C(C)C)cc2)CC3)cc1 | -16
Cc1ccc2[nH]c(C(=O)NCc3cccnc3)c(NC(=O)c3ccc(Cl)cc3)c2c1 | -16
SMILES | Tgondii IFNg
C[C@@H]1CN([C@@H](C)CO)S(=O)(=O)c2ccc(-c3ccc(F)cc3)cc2O[C@H]1CN(C)Cc1ccccc1C(=O)O | -15
CC(=O)Nc1ccc(-c2nc(Cn3cc(C)cn3)c(C)o2)cc1 | 64
CCC(CC)n1nc(C)cc1NC(=O)CN1C(=O)COc2ccc(C)cc21 | 1
COc1cc(C)c(C)cc1S(=O)(=O)NCCc1csc(-c2cccc(F)c2)n1 | 89
CCOc1ccc(C2c3[nH]c4ccccc4c3CCN2C(=O)c2ccc(OC)c(OC)c2)cc1 (centres undefined) | i
CN(Cc1ccno1)C(=O)CC1COCCN1 (centres undefined) | 3
OCCN1CCN(CC/C=C2/c3ccccc3Sc3ccc(Cl)cc32)CC1 | -74*
c1cncc(-c2[nH]c3ncccc3c2CN2CCSCC2)c1 | -34
Cc1ccc(C2c3[nH]c4ccccc4c3CCN2C(=O)c2cccc(F)c2)cc1 (centres undefined) | -129*
CCCn1ncc(C(=O)NCc2cn3nc(C)sc3n2)c1C | -8
CCn1c(-c2cc(NC(=O)c3cncc(Br)c3)n[nH]2)cc2ccc(OC)cc21 | -85*
CCOc1cc(CCC(=O)Nc2n[nH]c(CC)n2)on1 | 39
O=C(NCc1csc(N2CCOCC2)n1)c1cccc2ccnn12 | 33
Cc1nc(-c2ccccn2)nc(SCc2ccccc2)c1Cl | -89*
C=CC(=O)Nc1cccc(Nc2nc(Nc3ccc(N4CCN(C(C)=O)CC4)cc3OC)ncc2C(F)(F)F)c1 | 2
CCc1nccc(-c2c(-c3ccccc3)ncn2CCN2CCOCC2)n1 | -80*
CN(C)c1ccc(CNC(=O)c2nc(Nc3ccc(F)cc3)c3ccccc3n2)cc1 | 14
COc1ccc(NC(=O)N2CCC3(CC2)Nc2cc(F)ccc2-n2cccc23)c(OC)c1 | 249
COc1ccc(-c2nc(C)c(CCNC(=O)c3cccs3)s2)cc1 | i
CCS(=O)(=O)N1CCCC(c2nc(C)ncc2-c2cc(C)no2)C1 (centres undefined) | 21
COc1ccc(NC(=O)Cn2ncc3c(N4CCN(c5ccccc5)CC4)ncnc32)c(OC)c1 | -53
O=C(CCCCCn1c(=S)[nH]c2cc3c(cc2c1=O)OCO3)N1CCC(O)(c2cccc(C(F)(F)F)c2)CC1 | 3
COc1ccc(-c2nc(C)c(CCNS(=O)(=O)c3ccc(C)cc3)s2)cc1OC | i
CC(Cn1cncn1)C(=O)Nc1ccccc1C(=O)N1CCCCCC1 (centres undefined) | 225
CC(C)NC(=O)[C@H]1C[C@@H]2CN(C(=O)NC3CCCC3)C[C@H]1O2 | -28
O=S(=O)(Oc1ccc(Cl)cc1)c1csc(C(F)(F)F)c1-c1ccccc1 | -26
COc1ccc(C(=O)N2CCc3c([nH]c4ccccc34)C2c2ccc(C)cc2)cc1 (centres undefined) | i
O=C(c1ccncc1)N1CCc2c([nH]c3ccccc23)C1c1ccccc1 (centres undefined) | 337
COC(=O)c1ccc(NC(=O)Nc2ccc(-c3nc(-c4ccccc4)co3)cc2)cc1 | 123

Screening results deposited in PubChem BioAssay by Broad Institute.
